Records with an inconclusive call do not appear. Values without a mark were called inactive. Calls of active or inactive are those of the source. The call rests on the fitted dose curve; in most records, active means well fitted curve in the direction sought with a large enough effect; inconclusive means small, poorly fitted or top-dose-only effect, or another doubt; inactive means no such curve, though single readings can be large or run the other way.
biological target: Relaxin receptor 1 (Homo sapiens) (UniProt Q9HBX9); assay: qHTS Assay for Agonists of the Relaxin Receptor RXFP1: RXFP1 SAR; conditions: HEK293T-RXFP1 cAMP TR-FRET, 30 min; efficacy: active compounds read high
Description: The relaxin hormone is involved in the variety of biological functions in normal tissues and diseases. The role of relaxin is well-established in female reproduction and parturition, mammary gland and endometrial development, maintenance of myometrial quiescence during pregnancy. Relaxin signaling through its G protein-coupled receptor (GPCR) RXFP1 results in ECM remodeling through regulation of collagen deposition, cell invasiveness, proliferation and overall tissue homeostasis. […] Recombinant human relaxin (rhRlx) is currently being tested in clinical trials as a protective agent in congestive heart failure, in treating severe preeclampsia, and as an anti-fibrotic agent in systemic sclerosis. Upon relaxin binding RXFP1 activation leads to the activation of adenylate cyclase (AC) via Gs. cAMP will activate PKA, which phosphorylates many signaling proteins. Thus, detection of cAMP increase is an easy and reliable indication of relaxin receptor activation. To screen for agonists of the relaxin receptor, a HEK293T cell line stably transfected with RXFP1 was used. RXFP1 activation was assayed by changes in cAMP levels as detected with a time-resolved fluorescence energy transfer (TR-FRET) cAMP detection kit. NIH Chemical Genomics Center [NCGC] NIH Molecular Libraries Probe Production Centers Network [MLPCN] MLPCN Grant: R03 MH085705-01A1 Assay Submitter (PI): Alexander Agoulnik
This is a cell-based assay for cAMP second messenger response to screen for agonists of the RXFP1 receptor. The assay was conducted in the presence of a PDE4 inhibitor (Ro 20174). The cells were lysed and the cAMP levels were measured with a TR-FRET cAMP kit. Presence of cAMP in the cell lysate disrupts binding between the cryptate-labeled anti-cAMP and d2-labeled cAMP pair, leading to a decrease in the TR-FRET signal. Data were normalized to the controls for basal activity (buffer only) and 100% activity (29 nM porcine relaxin). The EC50 values were determined from concentration-response data modeled with the standard Hill equation 1536-well assay protocol for the HEK293 RXFP1 cAMP assay: (1) Add 3 ul HEK293 RXFP1 cell culture. 2000 cells/well in DMEM/F12, 10% FBS, 1x Pen/Strep (dispensed offline with MultiDrop Combi). (2) Incubate 16-24 hr at 37C, 5% CO2. (3) Add 1 ul 400uM Ro20174 in DPBS, 0.05% BSA, 0.005% Tween 20. (3) Add 23 nl compounds in DMSO solution. Final concentration was 0.5 - 58 uM. (4) Incubate 30 min at 37C, 5% CO2. (5) Add 1 ul cAMP-d2 in lysis buffer (HTRF cAMP HiRange kit, CisBio). (6) Add 1 ul anti-cAMP antibody-cryptate in lysis buffer (HTRF cAMP HiRange kit, CisBio). (7) Incubate 30 min at room temperature. (6) Detect the assay plate in a ViewLux plate reader (PerkinElmer) with Ex=320 nm, Em1=615 nm and Em2=665 nm. Keywords: relaxin, RXFP1, RXFP2, G-protein coupled receptor, cAMP, agonist, high throughput screening, MLSMR, MLSCN, NIH Roadmap, qHTS and NCGC

Relaxin receptor 1 (Homo sapiens), sequence (Q9HBX9 whole entry, looked up): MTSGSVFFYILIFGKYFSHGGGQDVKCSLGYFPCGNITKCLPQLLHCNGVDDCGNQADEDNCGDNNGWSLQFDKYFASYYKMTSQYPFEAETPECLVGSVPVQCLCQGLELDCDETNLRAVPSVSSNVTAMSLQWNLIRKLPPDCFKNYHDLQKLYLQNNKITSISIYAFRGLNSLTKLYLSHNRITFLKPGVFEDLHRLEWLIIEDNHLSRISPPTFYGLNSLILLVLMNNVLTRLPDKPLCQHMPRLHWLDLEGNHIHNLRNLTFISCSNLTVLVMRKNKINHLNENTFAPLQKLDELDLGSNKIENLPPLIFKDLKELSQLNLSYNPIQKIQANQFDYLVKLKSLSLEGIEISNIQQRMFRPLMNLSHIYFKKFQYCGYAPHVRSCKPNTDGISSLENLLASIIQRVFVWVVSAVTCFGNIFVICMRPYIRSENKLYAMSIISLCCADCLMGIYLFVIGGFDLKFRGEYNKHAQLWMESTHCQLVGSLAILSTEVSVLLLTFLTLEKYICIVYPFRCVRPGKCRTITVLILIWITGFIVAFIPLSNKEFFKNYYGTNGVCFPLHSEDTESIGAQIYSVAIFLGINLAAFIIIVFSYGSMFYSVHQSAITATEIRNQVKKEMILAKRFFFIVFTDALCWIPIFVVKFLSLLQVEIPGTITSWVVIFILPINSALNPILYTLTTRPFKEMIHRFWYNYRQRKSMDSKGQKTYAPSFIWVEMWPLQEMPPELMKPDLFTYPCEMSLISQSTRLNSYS

| SMILES | Potency | efficacy [%] |
| --- | --- | --- |
| O=C(Nc1ccccc1C(=O)Nc1cccc(C(F)(F)F)c1)c1ccccc1 | 1330 nM (active) |  |
| COc1ccccc1C(=O)Nc1cccc(C(=O)Nc2cccc(C(F)(F)F)c2)c1 |  | 1.37 |
| O=C(Nc1cccc(C(F)(F)F)c1)c1ccccc1NC(=O)C1CCCCC1 | 1880 nM (active) |  |
| CCOc1ccccc1C(=O)Nc1sccc1C(=O)Nc1cccc(S(=O)(=O)C(F)(F)F)c1 | 2360 nM (active) |  |
| O=C(Cc1ccccc1)Nc1ccccc1C(=O)Nc1cccc(C(F)(F)F)c1 | 8380 nM (active) |  |
| CC(C)(C)c1cccc(NC(=O)c2ccccc2NC(=O)C2CCCCC2)c1 | 2650 nM (active) |  |
| CCC(CC)C(=O)Nc1ccccc1C(=O)Nc1cccc(C(F)(F)F)c1 | 5290 nM (active) |  |
| O=C(Nc1cccc(S(=O)(=O)C(F)(F)F)c1)c1ccccc1NC(=O)c1ccccc1OCC(F)(F)F | 66.6 nM (active) |  |
| O=C(Nc1cccc(C(F)(F)F)c1)c1ccccc1NC(=O)C1CCC1 | 2970 nM (active) |  |
| CCCOc1ccccc1C(=O)Nc1ccccc1C(=O)Nc1cccc(S(=O)(=O)C(F)(F)F)c1 | 52.9 nM (active) |  |
| O=C(Nc1cccc(Br)c1)c1ccccc1NC(=O)C1CCCCC1 | 2650 nM (active) |  |
| CCOc1ccccc1C(=O)Nc1cnccc1C(=O)Nc1cccc(S(=O)(=O)C(F)(F)F)c1 | 2970 nM (active) |  |
| O=C(Nc1ccccc1C(=O)Nc1cccc(C(F)(F)F)c1)c1ccccc1Cl | 3740 nM (active) |  |
| O=C(NCc1ccco1)c1ccccc1NC(=O)c1ccccc1NC(=O)C1CCCCC1 | 9400 nM (active) |  |
| O=C(Nc1cccc(C(F)(F)F)c1)c1ccccc1NC(=O)c1ccccc1OC(F)(F)F | 1180 nM (active) |  |
| CC(C)Oc1ccccc1C(=O)Nc1ccccc1C(=O)Nc1cccc(C(F)(F)F)c1 | 471 nM (active) |  |
| COCCOc1ccccc1C(=O)Nc1ccccc1C(=O)Nc1cccc(C(F)(F)F)c1 | 747 nM (active) |  |
| COc1ccccc1C(=O)Nc1ccc(C(=O)Nc2cccc(C(F)(F)F)c2)cc1 |  | -2.02 |
| O=C(Nc1cccc(C(F)(F)F)c1)c1ccccc1NC(=O)C1CCCC1 | 2360 nM (active) |  |
| CCOc1ccccc1C(=O)Nc1cccnc1C(=O)Nc1cccc(S(=O)(=O)C(F)(F)F)c1 | 4710 nM (active) |  |

| SMILES | Potency | efficacy [%] |
| --- | --- | --- |
| O=C(Nc1cccc(C(F)(F)F)c1)c1ccccc1NC(=O)C1CCCCCC1 | 2110 nM (active) |  |
| CCCCC(=O)Nc1ccccc1C(=O)Nc1cccc(C(F)(F)F)c1 | 5290 nM (active) |  |
| O=C(Nc1cccc(-c2cccc(C(F)(F)F)c2)c1)c1ccccc1NC(=O)C1CCCCC1 |  | 15 |
| CCOc1ccccc1C(=O)Nc1ncccc1C(=O)Nc1cccc(S(=O)(=O)C(F)(F)F)c1 | 1670 nM (active) |  |
| O=C(Nc1ccccc1C(=O)Nc1cccc(C(F)(F)F)c1)c1cccnc1 | 5930 nM (active) |  |
| CCOc1ccccc1C(=O)NCCC(=O)Nc1cccc(S(=O)(=O)C(F)(F)F)c1 | 4710 nM (active) |  |
| CSc1cccc(NC(=O)c2ccccc2NC(=O)C2CCCCC2)c1 | 5290 nM (active) |  |
| CCOc1ccccc1C(=O)Nc1ccncc1C(=O)Nc1cccc(S(=O)(=O)C(F)(F)F)c1 | 747 nM (active) |  |
| COc1cccc(OC)c1C(=O)Nc1ccccc1C(=O)Nc1cccc(C(F)(F)F)c1 | 7470 nM (active) |  |
| CCOc1ccccc1C(=O)Nc1ccccc1CNc1cccc(S(=O)(=O)C(F)(F)F)c1 | 2650 nM (active) |  |
| COc1ccccc1C(=O)Nc1ccccc1C(=O)Nc1cccc(SC(F)(F)F)c1 | 297 nM (active) |  |
| CCOc1ccccc1-c1nc2c(C(=O)Nc3cccc(S(=O)(=O)C(F)(F)F)c3)cccc2[nH]1 |  | 4.9 |
| COc1ccccc1C(=O)N(C)c1ccccc1C(=O)N(C)c1cccc(C(F)(F)F)c1 |  | 0.957 |
| O=C(Nc1cccc([N+](=O)[O-])c1)c1ccccc1NC(=O)C1CCCCC1 | 5930 nM (active) |  |
| O=C(Nc1cccc(-c2ccccc2C(F)(F)F)c1)c1ccccc1NC(=O)C1CCCCC1 | 2650 nM (active) |  |
| CCSc1ccccc1C(=O)Nc1ccccc1C(=O)Nc1cccc(S(=O)(=O)C(F)(F)F)c1 | 529 nM (active) |  |
| COc1ccccc1C(=O)Nc1ccccc1C(=O)Nc1cccc(S(=O)(=O)C(F)(F)F)c1 | 188 nM (active) |  |
| CN(C)CCOc1ccccc1C(=O)Nc1ccccc1C(=O)Nc1cccc(C(F)(F)F)c1 | 3740 nM (active) |  |
| Cc1ccccc1C(=O)Nc1ccccc1C(=O)Nc1cccc(C(F)(F)F)c1 | 4200 nM (active) |  |
| CCOc1ccccc1S(=O)(=O)Nc1ccccc1C(=O)Nc1cccc(S(=O)(=O)C(F)(F)F)c1 |  | -2.44 |

Reference: PubChem BioAssay AID602256 (National Center for Advancing Translational Sciences (NCATS), 2012)
